Screening data: PubChem, Broad Institute
Hits are enriched below; roughly 2.9% of the tested compounds scored in any of these assays.
esBAF inh – blocks esBAF chromatin remodeling in mouse ES cells | reporter increase, % at 12.5 µM | 350,000 tested, 2% active | Bmi1-luciferase knock-in reporter, 24 h; 100% = twice the neutral-well signal | AID 602393; in the data active means activation above about 40%; inconclusive means no clear call, values can overlap the other calls;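 further: a rise in the Bmi1 reporter signal indicates esBAF inhibition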
N-glyco inh – blocks N-linked glycosylation in D54 reporter cells; 360,000 tested, 0.23% active; AID 588692; D54 ERlucT glycosylation luciferase reporter, 24 h; percent of 100 nM tunicamycin response; reporter increase, % at 12.5 µM;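 active means mean luciferase reporter signal, scaled so untreated is 0 and the glycosylation-blocking control 100, at or above a set limit in every replicate; inconclusive means mean reaches the limit but not every replicate does; inactive means mean below the limit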;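 further: luciferase carries N-glycosylation sites so blocking glycosylation raises the light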
Wnt bcat act – activators of Wnt/beta-catenin signaling | 300,000 tested, 1.2% active | activation, % at 9.35 µM | Wnt/beta-catenin reporter cell assay, activator, plate reader; in the data active means activation above about 30%, passing the limit was not always enough; inconclusive means no clear call, values can overlap the other calls
MITF act – activators of MITF-driven TRPM1 promoter activity in SK-MEL-5 cells; SK-MEL-5 TRPM1-promoter luciferase, 24 h; % of positive control, neutral wells = 0; activation, % at 12.5 µM; 300,000 tested, 0.75% active; AID 588334;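 active means mean activation of at least 80% with every replicate also reaching 80%; inconclusive means mean reaches 80% but some replicate falls short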
Vif imaging – HIV Vif inhibition; AID 602346; inhibition, % at 7.49 µM; HEK293T cells, Vif self-association by quenched fluorescence, imaging, 24 h; 340,000 tested, 0.35% active; in the data active means inhibition above about 50%, passing the limit was not always enough; inconclusive means no clear call, values can overlap the other calls; inactive means below about 31%
PvdQ inh – P. aeruginosa PvdQ acylase inhibition. purified PvdQ acylase, fluorescence plate reader. inhibition, % at 10 µM. 340,000 tested, 0.063% active; in the data active means inhibition above about 30%, passing the limit was not always enough; inconclusive means no clear call, values can overlap the other calls
Large screens that a line does not name were inactive.

COc1ccc(C(=O)Nc2nc(CC(=O)NCc3ccc(F)cc3)cs2)cc1	esBAF inh 50
COc1ccc(C2=NOC(C)(c3sc(-c4ccc(Cl)cc4)nc3C)C2)cc1 (stereo not given)	none (no result: esBAF inh, N-glyco inh, MITF act, Vif imaging, PvdQ inh)
COc1cccc(NC(=O)N2CCc3nc(Nc4cc(Cl)cc(Cl)c4)ncc3C2)c1	none (no result: MITF act, PvdQ inh)
C[C@H](CO)N1C[C@H](C)[C@H](CN(C)S(=O)(=O)c2ccc(Cl)cc2)OCc2ccccc2-c2ccccc2C1=O	none (no result: N-glyco inh, Wnt bcat act, MITF act, Vif imaging, PvdQ inh)
CN(C)C(=O)C[C@H]1C=C[C@H](NS(=O)(=O)c2ccccc2)[C@H](CO)O1	none (no result: N-glyco inh, Wnt bcat act, MITF act, Vif imaging, PvdQ inh)
Cc1ccc(NC(=O)COc2ccccc2[N+](=O)[O-])nc1	Wnt bcat act 54
CC(=O)c1ccc(NC(=O)c2ccc(C)c(Br)c2)cc1	Wnt bcat act 69 (no result: esBAF inh)
O=C1c2ccccc2-c2nc3ccccc3cc21	Wnt bcat act 58.8
Brc1ccc(-c2nnc(-c3cccnc3)o2)cc1	Wnt bcat act inconclusive, MITF act inconclusive (no result: esBAF inh)
CN(C)C(=O)c1cccc(-c2cccc(-c3nc(C(=O)NCc4ccccc4)cc4c3[C@H](CCO)N([S@@](=O)C(C)(C)C)C4)c2)c1	none (no result: N-glyco inh, Wnt bcat act, MITF act, Vif imaging, PvdQ inh)
C/C(=N\OC(=O)NC(C)C)c1sc(-c2ccccc2)nc1C	esBAF inh 63.5, MITF act 104.7
O=C(C[C@@H]1CC[C@@H]2[C@H](COC[C@H](O)CN2Cc2cc(F)cc(F)c2)O1)NC1CCCC1	none (no result: N-glyco inh, Wnt bcat act, MITF act, Vif imaging, PvdQ inh)
CCCN1[C@H](C(=O)OC)[C@@H](CO)[C@@H]2Cn3c(ccc(-c4ccccc4OC)c3=O)[C@@H]21	none (no result: N-glyco inh, Wnt bcat act, MITF act, Vif imaging, PvdQ inh)
C/C(=N/NC(=O)c1ccoc1C)C12CC3CC(CC(C3)C1)C2	esBAF inh 57 (no result: Wnt bcat act)
CO[C@@H]1CC[C@@H]2CCOc3ccc(C#N)cc3C(=O)N(C)C[C@@H](C)C(=O)N(C)C[C@H]1O2	none (no result: N-glyco inh, Wnt bcat act, MITF act, Vif imaging, PvdQ inh)
C=CCNc1nc(C(=O)OCC(=O)c2ccccc2)cs1	esBAF inh 55
CC(C)OC(=O)CSc1nnc(C2CCCCC2)n1N	Wnt bcat act 42 (no result: esBAF inh, MITF act)
O=C(Nc1cccc(F)c1)N1CCC(c2ccccc2)CC1	none
Cc1ccccc1S(=O)(=O)N1C[C@@H](O)COC[C@@H]2O[C@@H](CC(=O)O)CC[C@H]21	none (no result: N-glyco inh, Wnt bcat act, MITF act, Vif imaging, PvdQ inh)
Cc1csc(NC(=O)COc2ccc3c(c2)CCC3)n1	esBAF inh 64
CC(=O)N(C)C[C@@H]1Oc2cc(C#Cc3ccncc3)ccc2S(=O)(=O)N([C@@H](C)CO)C[C@@H]1C	none (no result: N-glyco inh, Wnt bcat act, MITF act, Vif imaging, PvdQ inh)
C[C@H](CO)N1C[C@H](C)[C@H](CN(C)C(=O)CCC(F)(F)F)OCCCC[C@H](C)Oc2ccc(NC(=O)CCCN(C)C)cc2C1=O	none (no result: N-glyco inh, Wnt bcat act, MITF act, Vif imaging, PvdQ inh)
Nc1nc(-c2ccc(-c3ccccc3)cc2)cs1	esBAF inh 59
COc1ccc(C(=O)Nc2nc3ccccc3s2)cc1	none (no result: MITF act)
COc1ccc(NC(=O)NC[C@@H]2CC[C@@H](Cc3ccc(-c4ccccc4)cc3)O2)cc1	none
O=C(c1ccc2oc(CCc3ccccc3)nc2c1)N1CCC(O)CC1	MITF act 92
FC(F)(F)c1cnc(-c2cnc(-c3cccnc3)nc2)c(Cl)c1	Wnt bcat act inconclusive, MITF act 106 (no result: esBAF inh)
COc1ccc(C#Cc2ccc([C@@H]3[C@@H](CO)N4CCCCN(Cc5ccncc5)C[C@@H]34)cc2)cc1	none (no result: N-glyco inh, Wnt bcat act, MITF act, Vif imaging, PvdQ inh)
Cc1nn(Cc2c(F)c(F)c(F)c(F)c2F)c(C)c1NC(=O)c1ccc(COc2ccccc2Cl)cc1	none (no result: Wnt bcat act)
Cc1ccc2nc(Cl)c(/C=N/Nc3ccc(C(=O)O)cc3)cc2c1	Wnt bcat act 43
CCOc1ccc(-n2c(COc3ccc(C)cc3)nnc2SCC(N)=O)cc1	Wnt bcat act 71 (no result: MITF act)
Cc1nn(-c2ccccn2)c2c1-c1nc(N3CCOCC3)ncc1CC2	none (no result: esBAF inh, Wnt bcat act)
COC(=O)CCC(=O)c1oc2ccc(Br)cc2c1N	MITF act 89.8 (no result: Wnt bcat act)
O=S(=O)(c1ccccc1)N1CCCCN2[C@H](CO)[C@H](c3ccc(C#Cc4cccnc4)cc3)[C@H]2C1	none (no result: N-glyco inh, Wnt bcat act, MITF act, Vif imaging, PvdQ inh)
Cc1ccc(N2CN(Cc3ccco3)CNC2=S)cc1	Wnt bcat act 36 (no result: esBAF inh)
O=C(C[C@@H]1CC[C@@H]2[C@H](COC[C@H](O)CN2Cc2cccc(-c3ccncc3)c2)O1)N1CCN(c2ccccc2)CC1	none (no result: N-glyco inh, Wnt bcat act, MITF act, Vif imaging, PvdQ inh)
O=C(Nc1ccccc1C(F)(F)F)Nc1cccc2ccccc12	none (no result: Wnt bcat act)
CC(C)OC(=O)CSc1nnnn1-c1ccc2c(c1)OCCO2	esBAF inh 69
c1cc(-c2cc3nc(NC4CCCCC4)ccn3n2)ccc1OCCN1CCOCC1	esBAF inh 50.3 (no result: MITF act, Vif imaging, PvdQ inh)
CC(=O)N(C)C[C@H]1Oc2cc(-c3ccccc3C)ccc2S(=O)(=O)N([C@@H](C)CO)C[C@@H]1C	none (no result: N-glyco inh, Wnt bcat act, MITF act, Vif imaging, PvdQ inh)
